# Values without a mark were called inactive. Unless noted, calls follow the shape of the dose curve; as a rule, active = well fitted curve in the direction sought with a large enough effect in the repeat runs; inconclusive = weak or mixed curves; inactive = flat fitted curve, though single readings scatter. Inconclusive results are not listed.
# System: not listed separately
# Test: qHTS assay to test for compound auto fluorescence at 460 nm (blue) in HepG2 cells (AID 720687)
# Details: autofluorescence 405/460 nm, 1 h; series mostly up to 91.3 µM; fluorescence, % of fluorescent control: at the top concentration
# Outline: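 Cells (2,000/well in MEM with 10% FBS) attached overnight at 37 C, then were exposed to compound or DMSO for 1 hr at 37 C, 5% CO2. Fluorescence read at Ex/Em 405/460 nm, expressed as triamterene-equivalent signal.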
# % is scaled to controls: 0 for no effect and ±100 for the full control effect.
row,SMILES,"fluorescence, % of fluorescent control"
1,NCC(=O)CCC(=O)O,-0.0467% [at 46 µM]
2,O=C1OC(=O)C2C3C=CC(C3)C12 (stereo not given),0.0509%
3,C=C(C)C(=O)OCCOCC,0.195%
4,CC1(c2ccccc2)OC(C(=O)O)=CC1=O (stereo not given),-0.131% [at 46 µM]
5,C[N+](C)(C)CCOC(=O)CCC(=O)OCC[N+](C)(C)C,-0.0134% [at 46 µM]
6,CCOC(=O)Cc1cccc2ccccc12,-0.0598%
7,CC(=O)c1ccc2c(c1)N(CCCN(C)C)c1ccccc1S2,-0.0528% [at 18.6 µM]
8,CN1CCN(C(c2ccccc2)c2ccccc2)CC1,0.0094% [at 18.6 µM]
9,Clc1ccc(Cn2c(CN3CCCC3)nc3ccccc32)cc1,0.0474% [at 18.6 µM]
10,CC1=CC=C(C(C)C)CC1,0.075%
11,C[C@H]1C[C@H]2[C@@H]3CCC4=CC(=O)C=C[C@]4(C)[C@@]3(Cl)[C@@H](O)C[C@]2(C)[C@@]1(O)C(=O)CO,0.111% [at 46 µM]
12,CCCCCCCCO[C@@H]1O[C@H](CO)[C@@H](O)[C@H](O)[C@H]1O,-0.0982%
13,CC(C)(O)c1ccc(CNC(=O)c2cccnc2Oc2ccc(F)cc2)cc1,0.244%
14,c1ccc(CNCCNCc2ccccc2)cc1,-0.0414% [at 46 µM]
15,COC(C)OC,-0.0566%
16,CC(COCCO)OCCO (stereo not given),0.0502%
17,O=S(=O)(Oc1ccc(Cl)cc1)c1ccccc1,-0.0667%
18,COS(=O)(=O)C(F)(F)F,-0.173% [at 95.7 µM]
19,CCNc1cc(O)ccc1C,4.12%

row,SMILES,"fluorescence, % of fluorescent control"
1,Nc1cccc([N+](=O)[O-])c1,-0.0078%
2,CC/C=C\CCOC(=O)CC,-0.0406%
3,O=C(c1ccc(F)cc1)C1CCN(CCn2c(=S)[nH]c3ccccc3c2=O)CC1,-0.0194% [at 46 µM]
4,CCN(CC)c1ccc2c(-c3ccccc3C(=O)O)c3ccc(=[N+](CC)CC)cc-3oc2c1,0.947%
5,CC(C)CC(=O)C1C(=O)c2ccccc2C1=O,0.0103%
6,ClCCOCCOCCCl,-0.129%
7,CCCCc1ncc(/C=C(\Cc2cccs2)C(=O)O)n1Cc1ccc(C(=O)O)cc1,-0.0526% [at 46 µM]
8,CN(C)C(=O)NC1(c2ccccc2)CCN(CC[C@@]2(c3ccc(F)c(F)c3)CN(C(=O)c3ccccc3)CCO2)CC1,-0.161%
9,CC(=O)NO,-0.245% [at 46 µM]
10,COc1cc2nc(N3CCN(C(=O)C4COc5ccccc5O4)CC3)nc(N)c2cc1OC (stereo not given),-0.0603% [at 46 µM]
11,CC1=CCCC(C)(C)C12CCC(C)O2 (stereo not given),-0.265%
12,Nc1ccccc1S(=O)(=O)c1ccccc1,-0.0134%
13,COc1ccc(C(=O)c2ccc(OC)cc2O)c(O)c1,0.182%
14,C#CCN(C)CCCOc1ccc(Cl)cc1Cl,-0.0758% [at 46 µM]
15,C=CC1CC2C=CC1C2 (stereo not given),0.0238%
16,CC(=O)c1ccc2c(c1)N(CCCN1CCC(CCO)CC1)c1ccccc1S2,-0.011% [at 18.6 µM]
17,COC(=O)c1ccc(I)cc1S(=O)(=O)NC(=O)Nc1nc(C)nc(OC)n1,-0.0312%
18,C=C1[C@H]2CC[C@@H]3[C@H]2C(C)(C)CCC[C@]13C,0.0055%

# Biological target: Glucocorticoid receptor (Homo sapiens) (UniProt P04150)
# Sequence (P04150 whole entry, looked up): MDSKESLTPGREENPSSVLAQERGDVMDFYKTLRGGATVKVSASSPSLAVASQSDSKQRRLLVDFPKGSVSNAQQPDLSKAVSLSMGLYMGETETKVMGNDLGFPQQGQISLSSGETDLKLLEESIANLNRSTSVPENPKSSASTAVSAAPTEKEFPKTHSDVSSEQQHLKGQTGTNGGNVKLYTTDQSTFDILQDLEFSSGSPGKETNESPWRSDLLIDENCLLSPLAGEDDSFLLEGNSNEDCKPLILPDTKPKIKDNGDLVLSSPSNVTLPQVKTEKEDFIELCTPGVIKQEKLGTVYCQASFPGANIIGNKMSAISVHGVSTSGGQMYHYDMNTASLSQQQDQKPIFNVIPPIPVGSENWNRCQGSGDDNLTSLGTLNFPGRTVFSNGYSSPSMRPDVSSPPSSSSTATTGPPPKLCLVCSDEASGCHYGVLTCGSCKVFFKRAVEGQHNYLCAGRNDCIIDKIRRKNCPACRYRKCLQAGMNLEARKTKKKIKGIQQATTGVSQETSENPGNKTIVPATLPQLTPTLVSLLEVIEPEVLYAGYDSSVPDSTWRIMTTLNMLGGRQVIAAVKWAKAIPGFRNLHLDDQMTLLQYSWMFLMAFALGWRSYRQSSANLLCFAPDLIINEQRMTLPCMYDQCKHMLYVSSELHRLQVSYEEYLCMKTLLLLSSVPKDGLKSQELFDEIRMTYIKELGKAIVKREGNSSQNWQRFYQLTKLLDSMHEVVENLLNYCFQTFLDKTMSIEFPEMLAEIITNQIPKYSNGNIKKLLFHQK
# Test: qHTS assay to identify small molecule agonists of the glucocorticoid receptor (GR) signaling pathway (AID 720691; active = well fitted activation curve with a large enough effect in the signal ratio in the repeat runs, not every such curve was filed as active; the % refers to the signal ratio)
# Details: GR-bla HeLa, beta-lactamase reporter ratio, 18 h; activation: at 62.4 µM (top of the series) unless noted
# Outline: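 GR-bla HeLa cells (beta-lactamase reporter under glucocorticoid response element) were plated 4 h at 37 C/5% CO2, given compounds in DMSO, and incubated 18 h at 37 C. LiveBLAzer B/G FRET substrate was added for 2 h at room temperature, then fluorescence intensity read.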
row,SMILES,activation
1,NCC(=O)CCC(=O)O,1.06%
2,C=C(C)C(=O)OCCOCC,-0.676% [at 79.2 µM]
3,C[N+](C)(C)CCOC(=O)CCC(=O)OCC[N+](C)(C)C,2.98%
4,CCOC(=O)Cc1cccc2ccccc12,-1.77%
5,CC(=O)c1ccc2c(c1)N(CCCN(C)C)c1ccccc1S2,-0.0313% [at 29.2 µM]
6,CN1CCN(C(c2ccccc2)c2ccccc2)CC1,0.797% [at 29.2 µM]
7,Clc1ccc(Cn2c(CN3CCCC3)nc3ccccc32)cc1,-5.02% [at 29.2 µM]
8,CCCCCCCCO[C@@H]1O[C@H](CO)[C@@H](O)[C@H](O)[C@H]1O,-3.61%
9,CC(C)(O)c1ccc(CNC(=O)c2cccnc2Oc2ccc(F)cc2)cc1,-3.25%
10,c1ccc(CNCCNCc2ccccc2)cc1,-0.0875%
11,COC(C)OC,0.389%
12,O=S(=O)(Oc1ccc(Cl)cc1)c1ccccc1,-0.791%
13,COS(=O)(=O)C(F)(F)F,0.0157% [at 79.2 µM]
14,Nc1cccc([N+](=O)[O-])c1,-3.29%
15,O=C(c1ccc(F)cc1)C1CCN(CCn2c(=S)[nH]c3ccccc3c2=O)CC1,7.75%
16,CC(C)CC(=O)C1C(=O)c2ccccc2C1=O,2.62%
17,CCCCc1ncc(/C=C(\Cc2cccs2)C(=O)O)n1Cc1ccc(C(=O)O)cc1,0.125%
18,CN(C)C(=O)NC1(c2ccccc2)CCN(CC[C@@]2(c3ccc(F)c(F)c3)CN(C(=O)c3ccccc3)CCO2)CC1,-10.1%
19,CC(=O)NO,0.388%
20,Nc1ccccc1S(=O)(=O)c1ccccc1,2.75%
21,COc1ccc(C(=O)c2ccc(OC)cc2O)c(O)c1,-5.59% [at 79.2 µM]
22,C#CCN(C)CCCOc1ccc(Cl)cc1Cl,-2.09%
23,C=CC1CC2C=CC1C2 (stereo not given),-2.58%
24,CC(=O)c1ccc2c(c1)N(CCCN1CCC(CCO)CC1)c1ccccc1S2,-2.91% [at 29.2 µM]
25,COC(=O)c1ccc(I)cc1S(=O)(=O)NC(=O)Nc1nc(C)nc(OC)n1,-4.56%
26,C=C1[C@H]2CC[C@@H]3[C@H]2C(C)(C)CCC[C@]13C,0.0784%

# Biological target: Glucocorticoid receptor (Homo sapiens) (UniProt P04150)
# Test: qHTS assay to identify small molecule antagonists of the glucocorticoid receptor (GR) signaling pathway (AID 720692; active = well fitted inhibition curve with a large enough effect in the signal ratio in the repeat runs, not every such curve was filed as active; the % refers to the signal ratio)
# Details: GR-bla HeLa, beta-lactamase FRET ratio, dexamethasone-stimulated, 18 h; series mostly up to 58.5 µM; activity change, negative = inhibition: at the top concentration
# Outline: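 GR-bla HeLa cells (beta-lactamase reporter under glucocorticoid response element) were pre-plated 4 h at 37 C, treated with compounds plus 5 nM dexamethasone (final) for 18 h, then read by LiveBLAzer B/G FRET fluorescence after 2 h.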
row,SMILES,"activity change, negative = inhibition"
1,NCC(=O)CCC(=O)O,21.5%
2,CCOC(=O)Cc1cccc2ccccc12,8.74%
3,CC(=O)c1ccc2c(c1)N(CCCN(C)C)c1ccccc1S2,10.5% [at 27 µM]
4,CCCCCCCCO[C@@H]1O[C@H](CO)[C@@H](O)[C@H](O)[C@H]1O,0.908%
5,CC(C)(O)c1ccc(CNC(=O)c2cccnc2Oc2ccc(F)cc2)cc1,6.09%
6,O=S(=O)(Oc1ccc(Cl)cc1)c1ccccc1,0%
7,COS(=O)(=O)C(F)(F)F,-1.44% [at 78.9 µM]
8,O=C(c1ccc(F)cc1)C1CCN(CCn2c(=S)[nH]c3ccccc3c2=O)CC1,26.9%
9,C#CCN(C)CCCOc1ccc(Cl)cc1Cl,13.5%
10,C=CC1CC2C=CC1C2 (stereo not given),-0.165%
11,CC(=O)c1ccc2c(c1)N(CCCN1CCC(CCO)CC1)c1ccccc1S2,10.7% [at 27 µM]
12,COC(=O)c1ccc(I)cc1S(=O)(=O)NC(=O)Nc1nc(C)nc(OC)n1,-0.605%
